Test results: PubChem BioAssay (NCATS)
Results filed as inconclusive are left out. Active and inactive are the calls of the source. Unless noted, the call rests on the fitted dose curve; in most records, active means well fitted curve in the direction sought with a large enough effect; inconclusive means small, poorly fitted or top-dose-only effect, or another doubt; inactive means no such curve, though single readings can be large; an effect the other way counts as inactive or inconclusive.

How the values were obtained:
[1] = test system: Zika virus NS2B-NS3 protease (unlinked complex); assay: Primary screen GU Rhodamine qHTS for Zika virus inhibitors: Unlinked NS2B-NS3 protease assay (AID 1347159); further: nearly all actives have a fitted effect of over 60% in size; further: potency means the concentration at half of the fitted maximal effect
Method in brief: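 Percent inhibition came from the 15-min rise in Rhodamine110 fluorescence (1.5 microM substrate, ~15% conversion), normalized to no-inhibitor and no-enzyme wells and Hill-fitted. Unlinked protease, 25 nM, pH 8.0 Tris buffer; compounds up to 114 microM, 15-min preincubation.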

[2] = test system: Zika virus NS2B-NS3 protease (linked construct); assay: Primary screen NINDS Rhodamine qHTS for Zika virus inhibitors (AID 1347160); further: nearly all actives have a fitted effect of over 55% in size; further: potency means the concentration at half of the fitted maximal effect
Method in brief: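 Rhodamine110-peptide cleavage (1.5 µM substrate) by 25 nM linked NS2B-NS3 enzyme at pH 8.0 (Tris, Tween 20), after 15 min RT preincubation with compounds; 15-min fluorescence change normalized to controls and Hill-fitted.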

[3] = target: Calcium and integrin-binding protein 1 (Homo sapiens) (UniProt Q99828); assay: Primary qHTS for Identification of Calcium Integrin Binding Protein 1 (CIB1) Competitor (AID 1508620);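 further: GST tagged CIB1 binding a fluorescein labelled alphaIIb integrin peptide tracer; top concentration of the series differs between compounds; on the % scale 0 is the no-effect control and ±100 the full control effect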
Method in brief: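 Fluorescence polarization competition: GST-tagged CIB1 (1 uM final) preincubated with compound 15 min at room temperature, then FITC-labelled alphaIIb peptide (100 nM final) added. After 15 min at room temperature, polarization read at Ex 480/Em 540.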

[4] = target: Phospholipid hydroperoxide glutathione peroxidase GPX4 (Homo sapiens) (UniProt P36969); assay: Primary qHTS Assay for Inhibitors of Recombinant Selenoprotein Glutathione Peroxidase 4 (GPX4) (AID 1845192); conditions: outcome: dose series up to 50 µM unless noted; further: on the % scale 0 is the no-effect control and ±100 the full control effect; nearly all actives have a fitted effect of over 65% in size
Method in brief: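 Steps: GPX4 plus compound, 30 min RT; add GR/GSH/NADPH master mix; start with cumene hydroperoxide; read 340/450 nm fluorescence at 0 and 15 min. Finals were 200 nM GPX4, 1 mM GSH, 0.5 mM CHP, 0.5 mM NADPH, 100 nM GR.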

[5] = target: Luciferin 4-monooxygenase (Photinus pyralis) (UniProt P08659); assay: Primary firefly luciferase (FLuc) qHTS assay for identification of artifact compounds. (AID 1845220); further: nearly all actives have a fitted effect of over 60% in size
Method in brief: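 Enzymatic FLuc inhibition assay: compounds pre-exposed to luciferin/ATP (10 uM each) for 15 min, then purified P. pyralis enzyme at 10 nM added. Read-out: luminescence at 5 min.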

C33A = assay: Primary qHTS to identify gynecologic anti-cancer compounds using libraries of approved drugs and bioactive compounds (AID 1345084); conditions: Gynecologic cancer cell panel viability, ATPlite luminescence, 48 h; series mostly up to 57.5 µM; further: on the % scale 0 is the no-effect control and ±100 the full control effect; nearly all actives have a fitted effect of over 55% in size
Method in brief: (§1)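 Five-concentration response, 48 h; readout is ATP-driven luciferase luminescence.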

CASKI = assay: as above; conditions: Gynecologic cancer cell panel viability, ATPlite luminescence, 48 h; series mostly up to 57.5 µM
Method in brief: as §1

Es-2 = assay: as above; conditions: Gynecologic cancer cell panel viability, ATPlite luminescence, 48 h; series mostly up to 57.5 µM
Method in brief: as §1

OV90 = assay: as above; conditions: Gynecologic cancer cell panel viability, ATPlite luminescence, 48 h; series mostly up to 57.5 µM
Method in brief: as §1

Tov-21-G = assay: as above; conditions: Gynecologic cancer cell panel viability, ATPlite luminescence, 48 h; series mostly up to 57.5 µM
Method in brief: as §1

Tov112D = assay: as above; conditions: Gynecologic cancer cell panel viability, ATPlite luminescence, 48 h; series mostly up to 57.5 µM
Method in brief: as §1

[6] = P-glycoprotein substrates identified in KB-8-5-11 adenocarcinoma cell line, qHTS therapeutic library screen (AID 1346987); further: potency means the concentration at half of the fitted maximal effect; nearly all actives have a fitted effect of over 65% in size
Method in brief: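 Human cervical adenocarcinoma KB-8-5-11 cells, selected in colchicine to over-express P-gp and assayed without it, were exposed for 72 h to titrated compounds. An ATP-based luminescent viability signal gave AC50.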

[7] = target: Glutathione peroxidase 1 (Homo sapiens) (UniProt P07203); assay: Primary qHTS Assay for Inhibitors of Recombinant Selenoprotein Glutathione Peroxidase 1 (GPX1) (AID 1845191); further: nearly all actives have a fitted effect of over 65% in size
Method in brief: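 GR-coupled readout: NADPH consumption tracked by fluorescence, ex 340/em 450 nm, at t=0 and after 15 min at RT. Final mix 10 nM GPX1, 1 mM GSH, 0.5 mM CHP, 0.5 mM NADPH, 100 nM GR, 0.01% BSA, following 30 min enzyme–compound preincubation.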

[8] = test system: Nanoluciferase (engineered Oplophorus gracilirostris luciferase); assay: Primary Nanoluciferase (NLuc) qHTS assay for identification of artifact compounds. (AID 1845222);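 further: NLuc secreted into diluted conditioned medium of S16 cells; 0% = DMSO and -100% = no enzyme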
Method in brief: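 S16 cell supernatant NLuc, 1:55; cpds qHTS; 15 min RT dark; Nano-Glo substrate 1:100, 5 min; luminescence; Hill fit of % inhibition.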

Hek293T = assay: Primary qHTS to identify gynecologic anti-cancer compounds using libraries of approved drugs and bioactive compounds (AID 1345084); conditions: Gynecologic cancer cell panel viability, ATPlite luminescence, 48 h, control line for the selectivity index; series mostly up to 57.5 µM; further: on the % scale 0 is the no-effect control and ±100 the full control effect; nearly all actives have a fitted effect of over 55% in size
Method in brief: as §1

JEG-3 = assay: as above; conditions: Gynecologic cancer cell panel viability, ATPlite luminescence, 48 h; series mostly up to 57.5 µM
Method in brief: as §1

[9] = Primary qHTS for inhibitors of nuclear receptor binding SET domain protein 2 (NSD2) in an isogenic RCH-ACV NSD2 p.E1099K mutant (9B) (AID 1645876); further: potency means the concentration at half of the fitted maximal effect; nearly all actives have a fitted effect of over 70% in size
HeLa = assay: Primary qHTS to identify gynecologic anti-cancer compounds using libraries of approved drugs and bioactive compounds (AID 1345084); conditions: Gynecologic cancer cell panel viability, ATPlite luminescence, 48 h; series mostly up to 57.5 µM; further: on the % scale 0 is the no-effect control and ±100 the full control effect; nearly all actives have a fitted effect of over 55% in size
Method in brief: as §1

[10] = Primary qHTS for inhibitors of nuclear receptor binding SET domain protein 2 (NSD2) in an RCH-ACV wild type WT cells (2C) (AID 1645877); further: potency means the concentration at half of the fitted maximal effect; nearly all actives have a fitted effect of over 70% in size
[11] = qHTS drug screen for cell cycle checkpoint inhibitors in PARPi-resistant BRCA-mutant ovarian cancer cell lines. (AID 1963452; calls by dose curve); conditions: PEO1/OlaR viability, CellTiter-Glo luminescence, 96 h, stronger effect = lower value
Method in brief: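 PEO1, PEO4 and PEO1/OlaR ovarian cancer cells, 600 per well, exposed 96 h at 37C to a dilution series. Viability read by CellTiter-Glo luminescence, normalized to DMSO and empty wells; activity summarized as Z-AUC.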

[12] = measured here: PEO1 parental Z-AUC

Glutathione peroxidase 1 (Homo sapiens), sequence (P07203 whole entry, looked up): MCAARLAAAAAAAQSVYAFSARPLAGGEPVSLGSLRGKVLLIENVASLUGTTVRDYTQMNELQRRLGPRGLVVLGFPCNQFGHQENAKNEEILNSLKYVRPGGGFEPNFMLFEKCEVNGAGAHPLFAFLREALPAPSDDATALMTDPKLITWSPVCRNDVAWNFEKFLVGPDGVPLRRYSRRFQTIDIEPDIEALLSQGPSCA
Calcium and integrin-binding protein 1 (Homo sapiens), sequence (Q99828 whole entry, looked up): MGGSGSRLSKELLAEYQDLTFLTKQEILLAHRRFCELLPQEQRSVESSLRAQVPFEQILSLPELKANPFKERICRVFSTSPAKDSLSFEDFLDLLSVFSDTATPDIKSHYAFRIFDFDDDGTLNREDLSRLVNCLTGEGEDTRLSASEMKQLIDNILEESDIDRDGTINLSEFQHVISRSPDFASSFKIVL
Phospholipid hydroperoxide glutathione peroxidase GPX4 (Homo sapiens), sequence (P36969 whole entry, looked up): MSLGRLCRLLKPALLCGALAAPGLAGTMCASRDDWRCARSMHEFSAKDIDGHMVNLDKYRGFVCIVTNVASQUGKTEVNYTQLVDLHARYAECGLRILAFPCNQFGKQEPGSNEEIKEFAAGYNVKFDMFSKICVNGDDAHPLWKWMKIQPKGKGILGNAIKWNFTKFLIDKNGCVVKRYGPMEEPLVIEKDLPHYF

CC1=CC(=O)[C@@]2(C(C)C)C[C@@H]12
active: Potency [1] 2.51 µM | Potency [2] 3.16 µM
inactive: outcome [3] | Potency [4] | Potency [5] | Potency (C33A) | Potency (CASKI) | Potency (Es-2) | Potency (OV90) | Potency (Tov-21-G) | Potency (Tov112D)

COc1cccc(NC[C@@H](O)Cn2c3ccc(Br)cc3c3cc(Br)ccc32)c1
active: Potency [6] 23.1 µM | Potency [1] 44.7 µM
inactive: outcome [3] | Potency [7] | Potency [4] | Potency [5] | Potency [8] | Potency (C33A) | Potency (CASKI) | Potency (Es-2) | Potency (Hek293T) | Potency (JEG-3) | Potency (Tov112D)

CNc1nc(-c2ccc3c(N)n[nH]c3c2)cc(N2CC(C(=O)NC3CCCCC3)CCC2C)n1 (stereo not given)
inactive: Potency [1] | Potency [2] | outcome [3] | Potency [7] | Potency [4] | Potency [5] | Potency [8] | Potency (C33A) | Potency (CASKI) | Potency (Es-2) | Potency (HeLa) | Potency (Tov112D)
active: Potency [9] 0.578 µM

O=C(Nc1cccc(C(F)(F)F)c1)c1ccccc1NCc1ccncc1
inactive: Potency [1] | Potency [2] | Potency [5] | Potency [8] | Potency (C33A) | Potency (CASKI) | Potency (HeLa) | Potency (JEG-3) | Potency (OV90) | Potency (Tov-21-G)

CCC(=O)Nc1cccc(Oc2nc(Nc3ccc(N4CCN(C)CC4)cc3OC)ncc2Cl)c1
active: Potency [6] 16.4 µM | Potency [9] 16.3 µM | Potency [10] 14.5 µM
0.187: Z-AUC [11, 12]
inactive: Potency [1] | Potency [2] | outcome [3] | Potency [4] | Potency [5] | Potency [8] | Z-AUC [11] -0.15 | Potency (C33A) | Potency (CASKI) | Potency (Es-2) | Potency (HeLa) | Potency (Hek293T) | Potency (JEG-3) | Potency (OV90) | Potency (Tov112D)
0.383: Z-AUC ([11]; measured here: PEO4 Z-AUC)

COC(=O)/C=C/C(=O)N(O)CCCCNCc1ccc(COC(=O)Nc2cccc3ccccc23)cc1
0.131: Z-AUC ([11]; measured here: PEO4 Z-AUC)
active: Potency [9] 9.34 µM
inactive: Potency [1] | Potency [2] | outcome [3] | Potency [4] | Potency [8] | Z-AUC [11] 0.336 | Potency (HeLa) | Potency (JEG-3) | Potency (OV90) | Potency (Tov-21-G) | Potency (Tov112D)
0.0181: Z-AUC [11, 12]

NC(=Nc1ccc(CCNCc2cccc(Cl)c2)cc1)c1cccs1
active: Potency [6] 23.1 µM | Potency [9] 11.5 µM | Potency [10] 11.5 µM
inactive: Potency [1] | Potency [2] | outcome [3] | Potency [7] | Potency [4] | Potency [8] | Potency (Es-2) | Potency (HeLa) | Potency (Hek293T) | Potency (Tov-21-G) | Potency (Tov112D)
